B1: ENSMUSG00000028439.351|Fam219a (ssRNA)
RNA: GGGAGUUCUACAGUCCGACGAUCGCUUCGAUAUCCGCAUGCUACCCCCCACCGCAUCCCCACUGGGCUCUUUGACUCACCCUUCUAGAACAUGGGUGCCUCCUCUCUUUAGACUGCUGCCUUUGCCUCUGACUUCCUGUGGGAUUGAGAGCCAAGGGCCAGUGCCCUUGUGAGCGCACUAGUUCCGAAGCAGGCAAGGGCAUUAGGUGGUAUAUACAUAGCGGGUAGGGGUAGGAAGCUGGCAGCCUGCAGCUUCCAAGUCCAAGGAGAGCACACAGUUCCCUCCUUCCCUGCCUGGAAGUUGCUCUUGCGGUCGCACUAGUGUGGAAUUCUCGGGUGUCAAGG
B2: ENSMUSG00000061578.187|Ksr2 (ssRNA)
RNA: GGGAGUUCUACAGUCCGACGAUCGCUUCGAUAUCCGCAUGCUAUUGUGCACACUCAGCACCCCAUCUUCCAAGCCUUUCUUCAUCCCCCACCUUCUUUUGGGAAGGGGUGGCACAGAGUGAAUGGGAAGGAGAGCCCUGAGGUCACUGGUCCACAUGCCCAAAGCCAUGCCCCCCAGUGAUCAGACCUGACACAAGAGGCAAAGCUGUCCCUAAGCAGAGAAUUAGCAGGGUUAGCCAGACAGCAAAAUCCAUGUAAACAUACAAAACCACCCCCCCUUUUUGAGUGGCCCUAUUGGAUGUACCUCUUGCGGUCGCACUAGUGUGGAAUUCUCGGGUGUCAAGG
B3: ENSMUSG00000029028.38|Lrrc47 (ssRNA)
RNA: GGGAGUUCUACAGUCCGACGAUCGCUUCGAUAUCCGCAUGCUAUGUGCUGUAGGUGUCUGUGUAGGUGUGGGUGUGCUGUAGGUGUCUGUGUGGGUGUGCUAGGUGUCUGUAUAGGUGUGGGUGUGCUGUAGAUGUCUGUGUAGGUAUGGGUGUGCUGUAGAUCUUUGUAGGUGUAGGUAUGCUGUAGGUAUCUGGGUGUGGGUAUGCUGUAGAUGUCUGUGUAGGUGUGGAUAUGCUGUAGGUAUCUGGGUGUGCUGUAGGUGUCUGUGUGGGUGUGGGUGUGCUGUGGGUGUCUGUGUGGGCUCUUGCGGUCGCACUAGUGUGGAAUUCUCGGGUGUCAAGG
B4: ENSMUSG00000029028.66|Lrrc47 (ssRNA)
RNA: GGGAGUUCUACAGUCCGACGAUCGCUUCGAUAUCCGCAUGCUAAGAUGUCUGUGUAGGUGUGGAUAUGCUGUAGGUAUCUGGGUGUGCUGUAGGUGUCUGUGUGGGUGUGGGUGUGCUGUGGGUGUCUGUGUGGGUGUGCUGUAGGUGUCUGUAGGUGUGGGUAUGCUGCAGGUGUGGGUGUGCUGUAGAUCUCUAUAGGUGUGGGUGUGCUGUAGGGGUCUGUGUGGGUAUAGGUGUGGGUGUGCUGUAGAUUCUGUGUAACUGGUUCUUUGCUGUUUCUCUGGGUGUUUUAAGGUGUCUGCCUCUUGCGGUCGCACUAGUGUGGAAUUCUCGGGUGUCAAGG
B5: ENSMUSG00000029028.21|Lrrc47 (ssRNA)
RNA: GGGAGUUCUACAGUCCGACGAUCGCUUCGAUAUCCGCAUGCUAUGUGCUGUAGGUGUCUGUGUGGGUGUGGGUGUGCUGUAGGUGUCUGUGUGGGUGUGGGUGUGCUAUAGGUAUCUGUGGGUGUGCUGUAGGUGUCUGUGUGGGUGUGCUGUAGGUGUCUGUGUAGGUGUGGGUGUGCUGUAGGUGUCUGUGUGGGUGUGCUAGGUGUCUGUAUAGGUGUGGGUGUGCUGUAGAUGUCUGUGUAGGUAUGGGUGUGCUGUAGAUCUUUGUAGGUGUAGGUAUGCUGUAGGUAUCUGGGUGUGCUCUUGCGGUCGCACUAGUGUGGAAUUCUCGGGUGUCAAGG
B6: ENSMUSG00000029028.67|Lrrc47 (ssRNA)
RNA: GGGAGUUCUACAGUCCGACGAUCGCUUCGAUAUCCGCAUGCUACUGUGUAGGUGUGGAUAUGCUGUAGGUAUCUGGGUGUGCUGUAGGUGUCUGUGUGGGUGUGGGUGUGCUGUGGGUGUCUGUGUGGGUGUGCUGUAGGUGUCUGUAGGUGUGGGUAUGCUGCAGGUGUGGGUGUGCUGUAGAUCUCUAUAGGUGUGGGUGUGCUGUAGGGGUCUGUGUGGGUAUAGGUGUGGGUGUGCUGUAGAUUCUGUGUAACUGGUUCUUUGCUGUUUCUCUGGGUGUUUUAAGGUGUCUGCUUUUGUCUCUUGCGGUCGCACUAGUGUGGAAUUCUCGGGUGUCAAGG
B7: ENSMUSG00000029028.68|Lrrc47 (ssRNA)
RNA: GGGAGUUCUACAGUCCGACGAUCGCUUCGAUAUCCGCAUGCUAAGGUGUGGAUAUGCUGUAGGUAUCUGGGUGUGCUGUAGGUGUCUGUGUGGGUGUGGGUGUGCUGUGGGUGUCUGUGUGGGUGUGCUGUAGGUGUCUGUAGGUGUGGGUAUGCUGCAGGUGUGGGUGUGCUGUAGAUCUCUAUAGGUGUGGGUGUGCUGUAGGGGUCUGUGUGGGUAUAGGUGUGGGUGUGCUGUAGAUUCUGUGUAACUGGUUCUUUGCUGUUUCUCUGGGUGUUUUAAGGUGUCUGCUUUUGUCCAGGUCUCUUGCGGUCGCACUAGUGUGGAAUUCUCGGGUGUCAAGG
B8: ENSMUSG00000029028.20|Lrrc47 (ssRNA)
RNA: GGGAGUUCUACAGUCCGACGAUCGCUUCGAUAUCCGCAUGCUAUGUGGGUGUGCUGUAGGUGUCUGUGUGGGUGUGGGUGUGCUGUAGGUGUCUGUGUGGGUGUGGGUGUGCUAUAGGUAUCUGUGGGUGUGCUGUAGGUGUCUGUGUGGGUGUGCUGUAGGUGUCUGUGUAGGUGUGGGUGUGCUGUAGGUGUCUGUGUGGGUGUGCUAGGUGUCUGUAUAGGUGUGGGUGUGCUGUAGAUGUCUGUGUAGGUAUGGGUGUGCUGUAGAUCUUUGUAGGUGUAGGUAUGCUGUAGGUAUCUGCUCUUGCGGUCGCACUAGUGUGGAAUUCUCGGGUGUCAAGG
B9: ENSMUSG00000029028.28|Lrrc47 (ssRNA)
RNA: GGGAGUUCUACAGUCCGACGAUCGCUUCGAUAUCCGCAUGCUAUCUGUGUGGGUGUGGGUGUGCUAUAGGUAUCUGUGGGUGUGCUGUAGGUGUCUGUGUGGGUGUGCUGUAGGUGUCUGUGUAGGUGUGGGUGUGCUGUAGGUGUCUGUGUGGGUGUGCUAGGUGUCUGUAUAGGUGUGGGUGUGCUGUAGAUGUCUGUGUAGGUAUGGGUGUGCUGUAGAUCUUUGUAGGUGUAGGUAUGCUGUAGGUAUCUGGGUGUGGGUAUGCUGUAGAUGUCUGUGUAGGUGUGGAUAUGCUGUAGGCUCUUGCGGUCGCACUAGUGUGGAAUUCUCGGGUGUCAAGG
B10: ENSMUSG00000029028.44|Lrrc47 (ssRNA)
RNA: GGGAGUUCUACAGUCCGACGAUCGCUUCGAUAUCCGCAUGCUAUAGGUGUCUGUGUGGGUGUGCUAGGUGUCUGUAUAGGUGUGGGUGUGCUGUAGAUGUCUGUGUAGGUAUGGGUGUGCUGUAGAUCUUUGUAGGUGUAGGUAUGCUGUAGGUAUCUGGGUGUGGGUAUGCUGUAGAUGUCUGUGUAGGUGUGGAUAUGCUGUAGGUAUCUGGGUGUGCUGUAGGUGUCUGUGUGGGUGUGGGUGUGCUGUGGGUGUCUGUGUGGGUGUGCUGUAGGUGUCUGUAGGUGUGGGUAUGCUGCACUCUUGCGGUCGCACUAGUGUGGAAUUCUCGGGUGUCAAGG
B11: ENSMUSG00000029028.19|Lrrc47 (ssRNA)
RNA: GGGAGUUCUACAGUCCGACGAUCGCUUCGAUAUCCGCAUGCUAUGUAGGUGUGGGUGUGCUGUAGGUGUCUGUGUGGGUGUGGGUGUGCUGUAGGUGUCUGUGUGGGUGUGGGUGUGCUAUAGGUAUCUGUGGGUGUGCUGUAGGUGUCUGUGUGGGUGUGCUGUAGGUGUCUGUGUAGGUGUGGGUGUGCUGUAGGUGUCUGUGUGGGUGUGCUAGGUGUCUGUAUAGGUGUGGGUGUGCUGUAGAUGUCUGUGUAGGUAUGGGUGUGCUGUAGAUCUUUGUAGGUGUAGGUAUGCUGUAGGCUCUUGCGGUCGCACUAGUGUGGAAUUCUCGGGUGUCAAGG

Over roughly 9,900 sequences, “r (bound/input frequency ratio)” has its median near 0.7; the highest 2% begin near 6.5. What follows is part of a selection rich in the highest values, with near analogues and random picks from the rest.

Chain of TDP-43 (Q13148 whole entry): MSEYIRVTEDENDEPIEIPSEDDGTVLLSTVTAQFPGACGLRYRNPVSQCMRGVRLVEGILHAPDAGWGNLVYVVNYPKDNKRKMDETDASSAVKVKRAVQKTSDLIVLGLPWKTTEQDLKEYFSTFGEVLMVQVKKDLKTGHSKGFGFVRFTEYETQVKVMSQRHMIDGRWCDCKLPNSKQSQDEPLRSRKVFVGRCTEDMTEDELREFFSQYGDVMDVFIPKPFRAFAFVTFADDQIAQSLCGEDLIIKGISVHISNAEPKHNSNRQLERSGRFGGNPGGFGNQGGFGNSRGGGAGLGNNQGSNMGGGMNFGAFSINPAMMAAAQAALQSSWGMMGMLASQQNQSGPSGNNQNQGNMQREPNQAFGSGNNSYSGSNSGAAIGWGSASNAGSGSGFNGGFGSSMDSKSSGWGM

In the experiment the target is TDP-43 (Homo sapiens, UniProt Q13148 1-414). Briefly: RNA Bind-n-Seq with designed 260-mer pool; 25 mM Tris-HCl, 150 mM KCl, 3 mM MgCl2, BSA (printed 500 mg/mL), 20 units/mL SUPERase IN; pH not stated; 500 nM RNA pool, 1 h, 4 C; TDP-43 5, 50, 500 nM; high values mean tight binding. The note with it: protein: recombinant; tags: SBP (GST cleaved off with PreScission; pGEX-GST-SBP). In short, it runs like this:
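The incubation lasted 1 h at 4 °C and used 500 nM of an in vitro-transcribed 260-nt 3′ UTR oligo pool with recombinant SBP-tagged TDP-43 at 5, 50 or 500 nM immobilized on streptavidin beads. It took place in 25 mM Tris-HCl, 150 mM KCl, 3 mM MgCl2, BSA and SUPERase IN. Bound RNA was washed, eluted with biotin, converted to cDNA, PCR-amplified and sequenced to give R, each oligo's normalized abundance in the bound sample divided by that in input. Two independent protein batches provided the duplicates.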
On to B1, for which the binding signal is 0.423 R (bound/input frequency ratio).
Next, B2: 0.56 R (bound/input frequency ratio); B3: 5.89 R (bound/input frequency ratio); B4: 4.75 R (bound/input frequency ratio).
Take B5: the binding signal is 5.32 R (bound/input frequency ratio).
On to B6, for which the binding signal is 6.13 R (bound/input frequency ratio).
For the molecule B7, the binding signal is 7.46 R (bound/input frequency ratio).
As to B8, the binding signal is 5.01 R (bound/input frequency ratio).
Consider B9, for which the binding signal is 6.68 R (bound/input frequency ratio).
To B10 belongs 6.44 R (bound/input frequency ratio).
For the molecule B11, the binding signal is 6.81 R (bound/input frequency ratio).

For the origin of these results see paper PMC12864922, “TDP-43 directly inhibits mRNA accumulation in neurites through modulation of mRNA stability”.
